Each structure is given as a SMILES string. The source made the active and inactive calls. How the source made its calls: active means hit-call score of the fitted dose curve at least 0.9, where 1 is the maximum; inactive means score below 0.9.

Read-out in experiment [1]: TIMP metallopeptidase inhibitor 1 (TIMP1), TIMP1 (gene 7076)
In words: BSK_hDFCGF_TIMP1: BioMAP Diversity Plus: hDFCGF Assay for TIMP metallopeptidase inhibitor 1 (TIMP1) Biomarker Activity (AID 2283062). The conditions noted are these: primary human foreskin fibroblasts; actives raise or lower the signal. The method, boiled down:
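Fibroblasts from human foreskin are treated with test chemical and harvested at 24 h. TIMP-1 is quantified by ELISA, and gain or loss of signal is scored against DMSO.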

Read-out in experiment [2]: Monokine induced gamma interferon (MIG), CXCL9 (gene 4283)
In words: BSK_hDFCGF_MIG: BioMAP Diversity Plus: hDFCGF Assay for Monokine induced gamma interferon (MIG) Biomarker Activity (AID 2283063). The following applies: primary human foreskin fibroblasts; actives raise or lower the signal. The procedure, abridged: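 MIG signal, determined by ELISA, reflects 24 h chemical exposure of human skin primary fibroblasts. DMSO serves as negative control and baseline.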

Read-out in experiment [3]: Matrix Metallopeptidase 1 (MMP1), MMP1 (gene 4312)
The experiment is described as follows: BSK_hDFCGF_MMP1: BioMAP Diversity Plus: hDFCGF Assay for Matrix Metallopeptidase 1 (MMP1) Biomarker Activity (AID 2283064). The following applies: primary human foreskin fibroblasts; actives raise or lower the signal. The method, boiled down:
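ELISA read-out of MMP1 from human foreskin fibroblasts (primary skin cells), 24 h post-dose. Gain or loss of signal was fitted bidirectionally versus DMSO negative control; cytotoxicity was checked by SRB in parallel cultures.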

Read-out in experiment [4]: Vascular cell adhesion molecule 1 (VCAM1), VCAM1 (gene 7412)
The experiment is described as follows: BSK_hDFCGF_VCAM1: BioMAP Diversity Plus: hDFCGF Assay for Vascular cell adhesion molecule 1 (VCAM1) Biomarker Activity (AID 2283065).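 On AC50: VCAM-1 protein level quantified by ELISA after 24 h chemical exposure.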 The following applies: primary human foreskin fibroblasts; actives raise or lower the signal. The method, boiled down: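 Cells are dosed, cultured for 24 h, then VCAM-1 is quantified by ELISA; signal increases and decreases are both fitted relative to DMSO.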

Read-out in experiment [5]: Intercellular Adhesion Molecule 1 (ICAM1), ICAM1 (gene 3383)
In words: BSK_KF3CT_ICAM1: BioMAP Diversity Plus: KF3CT Assay for Intercellular Adhesion Molecule 1 (ICAM1) Biomarker Activity (AID 2283067). The conditions noted are these: primary human keratinocytes with fibroblasts; actives raise or lower the signal. The procedure, abridged: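 Dose the keratinocyte/fibroblast co-culture, wait 24 h, measure ICAM-1 by ELISA, then fit increases or decreases against DMSO. Cytotoxicity is checked in parallel cultures by SRB total-protein staining.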

Read-out in experiment [6]: Interferon-gamma inducible Protein 10 (IP10), CXCL10 (gene 3627)
The experiment is described as follows: BSK_KF3CT_IP10: BioMAP Diversity Plus: KF3CT Assay for Interferon-gamma inducible Protein 10 (IP10) Biomarker Activity (AID 2283068). The following applies: primary human keratinocytes with fibroblasts; actives raise or lower the signal. The procedure, abridged: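 ELISA read-out of IP-10 after 24 h chemical dosing of human skin primary co-culture (keratinocytes, foreskin fibroblasts). Gain or loss of signal relative to DMSO, bidirectional curve fit.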

Experiment [7] is described as follows: BSK_KF3CT_SRB: Viability Assessment in the BioMAP Diversity Plus: KF3CT Assay (AID 2283069). The conditions noted are these: primary human keratinocytes with fibroblasts. The method, boiled down: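 SRB read-out at 560 nm (0.1% stain, TCA-fixed cells) gauges overt cytotoxicity in a human skin keratinocyte–fibroblast co-culture 24 h post-dosing. Signal change was fitted bidirectionally relative to DMSO control.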

Read-out in experiment [8]: Interleukin-1 alpha (IL1a), IL1A (gene 3552)
The experiment is described as follows: BSK_KF3CT_IL1a: BioMAP Diversity Plus: KF3CT Assay for Interleukin-1 alpha (IL1a) Biomarker Activity (AID 2283070). The following applies: primary human keratinocytes with fibroblasts; actives raise or lower the signal. The procedure, abridged: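 Primary skin co-culture (keratinocytes, foreskin fibroblasts), 24 h exposure; ELISA for IL-1a; bidirectional curve fit vs DMSO.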

Read-out in experiment [9]: TIMP metallopeptidase inhibitor 2 (TIMP2), TIMP2 (gene 7077)
The experiment is described as follows: BSK_KF3CT_TIMP2: BioMAP Diversity Plus: KF3CT Assay for TIMP metallopeptidase inhibitor 2 (TIMP2) Biomarker Activity (AID 2283071). The conditions noted are these: primary human keratinocytes with fibroblasts; actives raise or lower the signal. The procedure, abridged:
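Measurements come from ELISA detection of TIMP-2 at 24 hours in a dosed human keratinocyte and foreskin fibroblast co-culture. DMSO serves as negative control and baseline.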

Read-out in experiment [10]: Transforming growth factor beta 1 (TGFb1), TGFB1 (gene 7040)
The experiment is described as follows: BSK_KF3CT_TGFb1: BioMAP Diversity Plus: KF3CT Assay for Transforming growth factor beta 1 (TGFb1) Biomarker Activity (AID 2283072). The conditions noted are these: primary human keratinocytes with fibroblasts; actives raise or lower the signal. The procedure, abridged: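 TGF-b1 ELISA on a 24 h dosed co-culture of human keratinocytes and foreskin fibroblasts; cytotoxicity tracked in parallel cultures by SRB staining.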

Read-out in experiment [11]: C-C motif chemokine 2 (Homo sapiens) (UniProt P13500)
In words: BSK_KF3CT_MCP1: BioMAP Diversity Plus: KF3CT Assay for Monocyte Chemoattractant Protein 1 (MCP1/CCL2) Biomarker Activity (AID 2283073). The following applies: primary human keratinocytes with fibroblasts; actives raise or lower the signal. The method, boiled down:
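Keratinocytes and foreskin fibroblasts were co-cultured, dosed with chemical, and sampled 24 h later. MCP-1 was quantified by ELISA, and the endpoint was analyzed with bidirectional fitting using DMSO as negative control.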

Read-out in experiment [12]: Matrix Metallopeptidase 9 (MMP9), MMP9 (gene 4318)
In words: BSK_KF3CT_MMP9: BioMAP Diversity Plus: KF3CT Assay for Matrix Metallopeptidase 9 (MMP9) Biomarker Activity (AID 2283074).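 On AC50: MMP9 protein level quantified by ELISA in the co-culture.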 The following applies: primary human keratinocytes with fibroblasts; actives raise or lower the signal. The procedure, abridged:
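ELISA read-out of MMP-9 at 24 h post-dosing in a co-culture of human skin keratinocytes and foreskin fibroblasts. Gain or loss of signal was fitted in both directions against DMSO.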

Read-out in experiment [13]: urokinase plasminogen activator (uPA), PLAU (gene 5328)
The experiment is described as follows: BSK_KF3CT_uPA: BioMAP Diversity Plus: KF3CT Assay for urokinase plasminogen activator (uPA) Biomarker Activity (AID 2283075). The following applies: primary human keratinocytes with fibroblasts; actives raise or lower the signal. The method, boiled down:
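Skin co-culture (keratinocytes + foreskin fibroblasts), human primary; 24 h post-dose; uPA by ELISA; gain/loss fit vs DMSO baseline.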

Read-out in experiment [14]: CD40, CD40 (gene 958)
The experiment is described as follows: BSK_LPS_CD40: BioMAP Diversity Plus: LPS Assay for CD40 Biomarker Activity (AID 2283076). The conditions noted are these: primary human HUVEC with PBMC; actives raise or lower the signal. The method, boiled down: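 CD40 signal, measured by ELISA, is fitted in both directions relative to DMSO vehicle. The system is an LPS-driven human vascular primary co-culture of endothelial cells and PBMC, sampled 24 h after compound addition.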

Read-out in experiment [15]: E-selectin (Homo sapiens) (UniProt P16581)
In words: BSK_LPS_Eselectin: BioMAP Diversity Plus: LPS Assay for Eselectin Biomarker Activity (AID 2283077). The conditions noted are these: primary human HUVEC with PBMC; actives raise or lower the signal. The method, boiled down: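 Signal of E-selectin, detected by ELISA, served as the endpoint; cells were umbilical vein endothelium with PBMC, read 24 h after treatment. DMSO defined baseline, and both increases and decreases were fitted.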

Read-out in experiment [16]: Interleukin-8 (IL8), CXCL8 (gene 3576)
In words: BSK_LPS_IL8: BioMAP Diversity Plus: LPS Assay for Interleukin-8 (IL8) Biomarker Activity (AID 2283078). The following applies: primary human HUVEC with PBMC; actives raise or lower the signal. The method, boiled down:
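Endothelial cells and PBMC from human donors are co-cultured, treated with chemicals and LPS, then assayed for IL-8 by ELISA after 24 h. Parallel SRB staining (0.1% SRB after 10% TCA fixation, 560 nm) flags cytotoxicity.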

The nature of experiment [17]: BSK_LPS_SRB: Viability Assessment in the BioMAP Diversity Plus: LPS Assay (AID 2283079).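 Further: total protein by sulforhodamine B absorbance as a cytotoxicity measure; measured one day after compound addition.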 The conditions noted are these: primary human HUVEC with PBMC. The method, boiled down: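 Overt cytotoxicity was gauged by sulforhodamine B total-protein staining in a primary human vascular endothelial and mononuclear cell co-culture 24 h post-dosing. Activity was fitted in both directions relative to DMSO.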

Read-out in experiment [18]: Interleukin-1 alpha (IL1a), IL1A (gene 3552)
In words: BSK_LPS_IL1a: BioMAP Diversity Plus: LPS Assay for Interleukin-1 alpha (IL1a) Biomarker Activity (AID 2283080). The conditions noted are these: primary human HUVEC with PBMC; actives raise or lower the signal. The method, boiled down:
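Measured: IL-1 alpha via ELISA at 24 h in LPS-activated human umbilical vein endothelium–PBMC co-culture. Baseline: DMSO, bidirectional fitting.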

Read-out in experiment [19]: Monocyte Chemoattractant Protein-1 (MCP1), CCL2 (gene 6347)
The experiment is described as follows: BSK_LPS_MCP1: BioMAP Diversity Plus: LPS Assay for Monocyte Chemoattractant Protein-1 (MCP1) Biomarker Activity (AID 2283081).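 On AC50: secreted MCP-1 protein quantified by ELISA in culture supernatant.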 The conditions noted are these: primary human HUVEC with PBMC; actives raise or lower the signal. The procedure, abridged:
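LPS-stimulated HUVEC/PBMC co-culture; chemical, 24 h; MCP-1 by ELISA; bidirectional fit vs DMSO; cytotoxicity via SRB (0.1% stain, 10% TCA fix, 560 nm) in parallel wells.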

Chain of E-selectin (Homo sapiens) (P16581 whole entry, looked up): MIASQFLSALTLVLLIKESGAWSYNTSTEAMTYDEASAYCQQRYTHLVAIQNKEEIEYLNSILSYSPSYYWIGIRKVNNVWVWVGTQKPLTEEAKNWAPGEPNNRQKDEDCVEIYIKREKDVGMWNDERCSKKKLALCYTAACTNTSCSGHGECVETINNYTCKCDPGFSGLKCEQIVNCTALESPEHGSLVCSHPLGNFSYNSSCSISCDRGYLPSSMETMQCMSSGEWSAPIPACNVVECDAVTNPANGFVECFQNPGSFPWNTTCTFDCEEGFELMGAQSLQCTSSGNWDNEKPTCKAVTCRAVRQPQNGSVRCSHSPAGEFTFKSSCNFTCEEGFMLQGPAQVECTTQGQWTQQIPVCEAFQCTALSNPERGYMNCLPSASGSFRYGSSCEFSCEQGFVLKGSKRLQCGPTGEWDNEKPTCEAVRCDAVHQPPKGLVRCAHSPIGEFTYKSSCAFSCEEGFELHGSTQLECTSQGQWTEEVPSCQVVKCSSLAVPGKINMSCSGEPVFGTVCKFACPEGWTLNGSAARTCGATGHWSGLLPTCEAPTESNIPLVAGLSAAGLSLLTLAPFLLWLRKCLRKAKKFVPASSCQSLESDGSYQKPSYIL

For `Nc1ccc(Oc2ccc(N)cc2)cc1`, the outcome in [1], in [2], in experiment [3], in experiment [4], in [5] and in experiment [6] was inactive. For the same compound, the result in [7], in experiment [8], in experiment [9], in experiment [10], in experiment [11] and in [12] was inactive. The result in experiment [13], in [14], in experiment [15], in experiment [16], in experiment [17] and in experiment [18] was inactive. In addition, in [19], the result was inactive.
A word on the AC50: it is the concentration giving half of the maximal activity seen. Take `Clc1ccc(C(c2ccc(Cl)cc2)C(Cl)Cl)cc1`: the AC50 in experiment [1] is 11.2 µM (active); in experiment [2], 11.8 µM (active); in experiment [3], 10.8 µM (active); in experiment [4], 9.19 µM (active); in experiment [5], 15.5 µM (active); in [6], 13.9 µM (active). Also, the AC50 was 12.8 µM (active) in [7]; 13.8 µM (active) in [8]; 11.2 µM (active) in [9]; 9.57 µM (active) in experiment [10]; 10.4 µM (active) in experiment [11]; 10.2 µM (active) in [12]. The AC50 in [13] was 11.6 µM (active); in [14], 29 µM (active); in experiment [15], 30.3 µM (active); in experiment [18] it was 28.6 µM (active); in [19] it was 35.2 µM (active).
On to `CNC(=O)Oc1cccc2c1OC(C)(C)C2`, for which the result in experiment [1], in experiment [2], in [3], in experiment [4], in [5] and in experiment [6] was inactive. In addition, the result in experiment [7], in experiment [8], in experiment [9], in [10], in [11] and in experiment [12] was inactive. For the same compound, the outcome in experiment [13], in experiment [14], in experiment [15], in experiment [16], in [17] and in [18] was inactive. The outcome in [19] was inactive.
Regarding `Cc1ccc(N)cc1`, the outcome in [1], in [2], in experiment [3], in [4], in experiment [5] and in [6] was inactive. Further, the result in [7], in [8], in experiment [9], in [10], in experiment [11] and in [12] was inactive. Further, the outcome in experiment [13], in [14], in experiment [15], in experiment [16], in experiment [17] and in experiment [18] was inactive.

These data come from PubChem BioAssay (EPA / NIEHS).
